# Source: PubChem BioAssay AID1159580 (chemical genetic matrix, 2015)
# Values joined by “and” are separate entries in the source; they are usually repeats but may differ in a detail not shown here. Equal values may be shown once. Out of some 5,500 compounds screened, about 2,000 (36%) were called active. Inconclusive results (about 18%) are left out. Cut-off read from the data, not from the text of the source: active = normalized growth mostly below about 0.91 (no sharp cut-off); inconclusive = no clear call, values can overlap the other calls; inactive = mostly above about 0.92. Some of the results follow.
# Assay: chemical genetic growth profiling, strain panel (AID 1159580);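 note: tested at 20 µM; growth read once vehicle control cultures reached saturation at 30 °C; 1 = growth at the plate median or of vehicle wells; lower values mean less growth of the strain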
# Conditions: S. cerevisiae deletion strains, growth OD
structure (smiles),measurement,setting,value
CN1CCC[C@@H]1CCO[C@](C)(c1ccccc1)c1ccc(Cl)cc1,normalized growth,"locus YAL013W, strain DEP1, stronger effect = lower value",0.998 (inactive)
same,normalized growth,"locus YAL021C, strain ccr4, stronger effect = lower value",0.88 (active)
same,normalized growth,"locus YAL026C, strain drs2, stronger effect = lower value",0.62 (active)
same,normalized growth,"locus YAL030W, strain snc1, stronger effect = lower value",1 (inactive)
same,normalized growth,"locus YBL061C, strain skt5, stronger effect = lower value",0.998 (inactive)
same,normalized growth,"locus YBR009C, strain hhf1, stronger effect = lower value",0.957 (inactive)
same,normalized growth,"locus YBR021W, strain FUR4, stronger effect = lower value",0.671 (active)
same,normalized growth,"locus YBR023C, strain chs3, stronger effect = lower value",0.949 (inactive)
same,normalized growth,"locus YBR171W, strain sec66, stronger effect = lower value",0.997 (inactive)
same,normalized growth,"locus YBR229C, strain ROT2, stronger effect = lower value",1.01 (inactive)
same,normalized growth,"locus YBR231C, strain swc5, stronger effect = lower value",0.984 (inactive)
same,normalized growth,"locus YBR279W, strain paf1, stronger effect = lower value",0.964 (inactive)
same,normalized growth,"locus YCL011C, strain gbp2, stronger effect = lower value",0.959 (inactive)
same,normalized growth,"locus YCL016C, strain dcc1, stronger effect = lower value",0.968 (inactive)
same,normalized growth,"locus YCL029C, strain bik1, stronger effect = lower value",0.991 (inactive)
same,normalized growth,"locus YCL069W, strain vba3, stronger effect = lower value",0.969 (inactive)
same,normalized growth,"locus YCR088W, strain abp1, stronger effect = lower value",0.999 (inactive)
same,normalized growth,"locus YDL005C, strain med2, stronger effect = lower value",1 (inactive)
same,normalized growth,"locus YDL035C, strain GPR1, stronger effect = lower value",0.913 (inactive)
same,normalized growth,"locus YDL040C, strain nat1, stronger effect = lower value",1 (inactive)
same,normalized growth,"locus YDL074C, strain BRE1, stronger effect = lower value",0.817 (inactive)
same,normalized growth,"locus YDL101C, strain DUN1, stronger effect = lower value",1.01 (inactive)
same,normalized growth,"locus YDL134C, strain PPH21, stronger effect = lower value",1.01 (inactive)
same,normalized growth,"locus YDL185W, strain tfp1, stronger effect = lower value",0.99 (inactive)
same,normalized growth,"locus YDL192W, strain arf1, stronger effect = lower value",1.01 (inactive)
same,normalized growth,"locus YDR001C, strain nth1, stronger effect = lower value",1.02 (inactive)
same,normalized growth,"locus YDR069C, strain doa4, stronger effect = lower value",0.955 (inactive)
same,normalized growth,"locus YDR101C, strain arx1, stronger effect = lower value",0.988 (inactive)
same,normalized growth,"locus YDR137W, strain rgp1, stronger effect = lower value",1.24 [resistant] (active)
same,normalized growth,"locus YDR150W, strain NUM1, stronger effect = lower value",1.02 (inactive)
same,normalized growth,"locus YDR159W, strain sac3, stronger effect = lower value",1.01 (inactive)
same,normalized growth,"locus YDR162C, strain NBP2, stronger effect = lower value",0.993 (inactive)
same,normalized growth,"locus YDR195W, strain ref2",1.08 (inactive)
same,normalized growth,"locus YDR297W, strain sur2, stronger effect = lower value",0.998 (inactive)
same,normalized growth,"locus YDR318W, strain mcm21, stronger effect = lower value",0.984 (inactive)
same,normalized growth,"locus YDR334W, strain swr1, stronger effect = lower value",1.01 (inactive)
same,normalized growth,"locus YDR335W, strain msn5, stronger effect = lower value",0.987 (inactive)
same,normalized growth,"locus YDR388W, stronger effect = lower value",0.911 (active)
same,normalized growth,"locus YDR392W, strain spt3, stronger effect = lower value",0.866 (inactive)
same,normalized growth,"locus YDR502C, strain sam2, stronger effect = lower value",0.97 (inactive)
same,normalized growth,"locus YEL003W, strain gim4, stronger effect = lower value",0.952 (inactive)
same,normalized growth,"locus YEL037C, strain rad23, stronger effect = lower value",0.993 (inactive)
same,normalized growth,"locus YEL061C, strain CIN8 (second series), stronger effect = lower value",1 (inactive)
same,normalized growth,"locus YEL061C, strain CIN8, stronger effect = lower value",1 (inactive)
same,normalized growth,"locus YER015W, strain faa2, stronger effect = lower value",0.798 (active)
same,normalized growth,"locus YER016W, strain bim1, stronger effect = lower value",0.992 (inactive)
same,normalized growth,"locus YER110C, stronger effect = lower value",0.999 (inactive)
same,normalized growth,"locus YER111C, strain swi4, stronger effect = lower value",1.02 (inactive)
same,normalized growth,"locus YER155C, strain BEM2 (second series), stronger effect = lower value",0.818 (active)
same,normalized growth,"locus YER155C, strain BEM2, stronger effect = lower value",1.03 (inactive)
same,normalized growth,"locus YER167W, strain BCK2, stronger effect = lower value",1 (inactive)
same,normalized growth,"locus YFR010W, strain ubp6, stronger effect = lower value",0.898 (active)
same,normalized growth,"locus YGL078C, strain dbp3, stronger effect = lower value",0.99 (inactive)
same,normalized growth,"locus YGL086W, strain mad1, stronger effect = lower value",0.973 (inactive)
same,normalized growth,"locus YGL167C, strain pmr1, stronger effect = lower value",1.02 (inactive)
same,normalized growth,"locus YGL173C, strain kem1, stronger effect = lower value",0.955 (inactive)
same,normalized growth,"locus YGL227W, strain vid30, stronger effect = lower value",0.996 (inactive)
same,normalized growth,"locus YGL240W, strain doc1, stronger effect = lower value",0.919 (inactive)
same,normalized growth,"locus YGL248W, strain PDE1, stronger effect = lower value",1.01 (inactive)
same,normalized growth,"locus YGL253W, strain hxk2, stronger effect = lower value",0.916 (inactive)
same,normalized growth,"locus YGR078C, strain PAC10, stronger effect = lower value",0.95 (inactive)
same,normalized growth,"locus YGR135W, strain pre9, stronger effect = lower value",0.879 (active)
same,normalized growth,"locus YGR229C, strain SMI1, stronger effect = lower value",0.491 (active)
same,normalized growth,"locus YGR252W, strain gcn5, stronger effect = lower value",0.688 (active)
same,normalized growth,"locus YHR013C, strain ard1, stronger effect = lower value",0.856 (inactive)
same,normalized growth,"locus YHR027C, strain rpn1, stronger effect = lower value",0.904 (active)
same,normalized growth,"locus YHR030C, strain SLT2, stronger effect = lower value",0.843 (active) and 0.985 (inactive)
same,normalized growth,"locus YHR079C, strain IRE1 (second series), stronger effect = lower value",0.994 (inactive)
same,normalized growth,"locus YHR079C, strain IRE1, stronger effect = lower value",0.992 (inactive)
same,normalized growth,"locus YHR094C, strain hxt1, stronger effect = lower value",0.994 (inactive)
same,normalized growth,"locus YHR129C, strain ARP1, stronger effect = lower value",1.01 (inactive)
same,normalized growth,"locus YHR142W, strain chs7, stronger effect = lower value",0.884 (inactive)
same,normalized growth,"locus YHR200W, strain rpn10, stronger effect = lower value",1 (inactive)
same,normalized growth,"locus YIL066C, strain RNR3, stronger effect = lower value",0.978 (inactive)
same,normalized growth,"locus YIL073C, strain SPO22, stronger effect = lower value",0.904 (inactive)
same,normalized growth,"locus YIL125W, strain kgd1, stronger effect = lower value",0.999 (inactive)
same,normalized growth,"locus YIR030C, strain dcg1, stronger effect = lower value",0.993 (inactive)
same,normalized growth,"locus YJL092W, strain hpr5, stronger effect = lower value",0.982 (inactive)
same,normalized growth,"locus YJL095W, strain BCK1 (second series), stronger effect = lower value",0.923 (inactive)
same,normalized growth,"locus YJL095W, strain BCK1, stronger effect = lower value",0.745 (active) and 0.991 (inactive)
same,normalized growth,"locus YJL115W, strain asf1, stronger effect = lower value",0.999 (inactive)
same,normalized growth,"locus YJL129C, strain trk1, stronger effect = lower value",0.921 (inactive)
same,normalized growth,"locus YJL134W, strain LCB3, stronger effect = lower value",1.01 (inactive)
same,normalized growth,"locus YJL154C, strain vps35, stronger effect = lower value",0.996 (inactive)
same,normalized growth,"locus YJL164C, strain tpk1, stronger effect = lower value",0.937 (inactive)
same,normalized growth,"locus YJL166W, strain qcr8, stronger effect = lower value",0.94 (inactive)
same,normalized growth,"locus YJL168C, strain set2, stronger effect = lower value",1 (inactive)
same,normalized growth,"locus YJL187C, strain SWE1 (second series), stronger effect = lower value",0.987 (inactive)
same,normalized growth,"locus YJL187C, strain SWE1, stronger effect = lower value",0.992 (inactive)
same,normalized growth,"locus YJR043C, strain POL32, stronger effect = lower value",1.03 (inactive)
same,normalized growth,"locus YJR066W, strain TOR1, stronger effect = lower value",0.97 (inactive)
